Active and inactive are the calls of the source. How the source made its calls: active means hit-call score of the fitted dose curve at least 0.9, where 1 is the maximum; inactive means score below 0.9.
Key:
[1] = APR_HepG2_NuclearSize_72hr: Apredica 72-hour HepG2 Assay for Nuclear Size (AID 2282925); conditions: high-content imaging, actives raise or lower the signal
Outline: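 Compounds (0.39–200 uM, final DMSO 0.5%) were applied to HepG2 for 72 hr. Cells were then formaldehyde-fixed, permeabilized and labelled with Hoechst 33342. Nuclear diameter was quantified from six images per well.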

[2] = ATG_CRE_CIS: Attagene CIS-FACTORIAL HepG2 Assay for human cAMP Responsive Element (CRE) binding protein 3 (AID 2282926); conditions: HepG2 CRE cis-reporter, Attagene multiplexed mRNA; actives raise or lower the signal
Outline: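 Assay format: transient reporter transfection of HepG2, 24 h treatment, total RNA isolation with DNase I step. Reporter abundance read by fluorescence after PCR and capillary separation; DMSO-normalised gain or loss fitting.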

[3] = target: CCAAT/enhancer-binding protein beta (Homo sapiens) (UniProt P17676); assay: ATG_C_EBP_CIS: Attagene CIS-FACTORIAL HepG2 Assay for human CCAAT/Enhancer Binding Protein (C/EBP) beta (AID 2282927); conditions: HepG2 Attagene cis-factorial transcription factor reporter; actives raise or lower the signal
Outline: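 RT-PCR/capillary electrophoresis fluorescence of reporter mRNA, 24 h post-dose, in HepG2 cells carrying transfected cis-promoter reporter units. Bidirectional curve fitting against DMSO baseline captures gain or loss of signal.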

[4] = ATG_CMV_CIS: Attagene CIS-FACTORIAL HepG2 Assay for human CMV (Internal Marker) (AID 2282928); conditions: HepG2 CMV promoter reporter, transcription factor profiling; actives raise or lower the signal;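 further: endpoint acts as a background internal control marker rather than a target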
Outline: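 24 h chemical treatment, HepG2 with transient multi-reporter transfection; RNA → oligo(dT) RT → PCR → 6-FAM extension → HpaI digest → CE fluorescence. Bidirectional fit, DMSO negative control.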

[5] = ATG_DR4_LXR_CIS: Attagene CIS-FACTORIAL HepG2 Assay for human Liver X Receptor (LXR), DR4 submotif (AID 2282929); conditions: HepG2 Attagene DR4 cis-reporter, mRNA transcription; actives raise or lower the signal
Outline: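 DR4 cis-reporter in HepG2, 24 h exposure. Detection: RT-PCR, 6-FAM labelling, CE fragment analysis. Endpoint fitted bidirectionally, DMSO = baseline.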

[6] = target: Aryl hydrocarbon receptor (Homo sapiens) (UniProt P35869); assay: ATG_Ahr_CIS: Attagene CIS-FACTORIAL HepG2 Assay for human Aryl Hydrocarbon Receptor (Ahr) (AID 2282930); conditions: HepG2 AhR cis-factorial reporter transcription; actives raise or lower the signal
Outline: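 HepG2 cells transiently transfected with cis-element-driven multiplexed reporter transcription units; endogenous transcription factor activity measured as reporter mRNA 24 h after dosing. RT-PCR, 6-FAM labelling, HpaI digestion, capillary electrophoresis; bidirectional fitting versus DMSO baseline.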

[7] = ATG_AP_1_CIS: Attagene CIS-FACTORIAL HepG2 Assay for human Activator Protein 1 (AP-1) (AID 2282931); conditions: HepG2 Attagene cis-factorial AP-1 reporter mRNA; actives raise or lower the signal
Outline: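 Cis-regulated reporter units transiently expressed in HepG2 report endogenous transcription-factor activity. Signal: reporter mRNA at 24 h, via RT-PCR and fluorescent capillary electrophoresis. Endpoint derived by bidirectional fitting, DMSO as negative control.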

[8] = ATG_AP_2_CIS: Attagene CIS-FACTORIAL HepG2 Assay for human Activator Protein 2 (AP-2) (AID 2282932); conditions: HepG2 AP-2 cis-reporter, Attagene transcription factor profiling; actives raise or lower the signal
Outline: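 Assay in transfected HepG2 with promoter-regulated reporters, 24 h incubation after dosing. Signal is reporter mRNA fluorescence (RT-PCR, capillary electrophoresis), analysed for both increases and decreases relative to DMSO controls.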

[9] = ATG_BRE_CIS: Attagene CIS-FACTORIAL HepG2 Assay for human Bone Morphogenetic Protein (BMP) Response Element (BRE) (AID 2282933); conditions: HepG2 BMP response element reporter, Attagene transcription factor profiling; actives raise or lower the signal
Outline: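 Transient MRTU transfection of human HepG2 liver cells; 24 h compound treatment; total RNA isolated, reverse-transcribed, PCR-amplified, 6-FAM labelled, HpaI-cut, capillary electrophoresis. DMSO = negative control/baseline, bidirectional fit.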

[10] = target: Retinoic acid receptor alpha (Homo sapiens) (UniProt P10276); assay: ATG_DR5_RAR_CIS: Attagene CIS-FACTORIAL HepG2 Assay for human Retinoic Acid Receptor Alpha (RARE), DR5 submotif (AID 2282934); conditions: HepG2 Attagene cis-factorial RARE DR5 reporter, mRNA; actives raise or lower the signal;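 on AC50: reporter responds to endogenous RAR alpha beta and gamma in HepG2 not RARA alone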
Outline: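 HepG2 cells transiently transfected with multiplexed reporter units under cis (DR5 RARE) promoters, so endogenous transcription factor activity is measured. After 24 h compound exposure, reporter mRNA is quantified by RT-PCR with fluorescent labelling and capillary electrophoresis; bidirectional fitting versus DMSO.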

[11] = target: Transcription factor E2F1 (Homo sapiens) (UniProt Q01094); assay: ATG_E2F_CIS: Attagene CIS-FACTORIAL HepG2 Assay for human E2F Transcription Factor 1 (AID 2282935); conditions: HepG2 Attagene cis-reporter, E2F reporter RNA transcripts; actives raise or lower the signal
Outline: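 In this cis-factorial format, endogenous factor activity drives transfected reporters in HepG2; transcripts collected at 24 h are quantified by fluorescence after RT-PCR and capillary separation.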

[12] = ATG_E_Box_CIS: Attagene CIS-FACTORIAL HepG2 Assay for human Enhancer Box (E-box) (AID 2282936); conditions: HepG2 E-box cis-reporter transcription, actives raise or lower the signal
Outline: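 Measured 24 h post-dosing in HepG2 cells transfected with multiple cis-regulated reporter units, signal being reporter mRNA induction detected by fluorescent RT-PCR with capillary electrophoresis; gain or loss fitted against DMSO.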

[13] = ATG_M_61_CIS: Attagene CIS-FACTORIAL HepG2 Assay for M61 Transcription Factor (Internal Marker) (AID 2282937); conditions: HepG2 Attagene CIS-FACTORIAL M61 internal marker reporter; actives raise or lower the signal
Outline: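 Background-control endpoint: HepG2 cells with cis-regulated reporter constructs, 24 h exposure, reporter mRNA detected via fluorescent primer extension and capillary electrophoresis; values from bidirectional fitting with DMSO baseline.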

[14] = ATG_EGR_CIS: Attagene CIS-FACTORIAL HepG2 Assay for human Early Growth Response 1 (EGR1) (AID 2282938); conditions: HepG2 Attagene CIS-FACTORIAL EGR reporter mRNA; actives raise or lower the signal
Outline: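 Endpoint derived by bidirectional fitting versus DMSO vehicle. Method: cis-promoter reporter units transfected into HepG2, 24 h dosing, RNA isolation, RT-PCR with 6-FAM primer extension and HpaI digestion, then capillary electrophoresis fluorescence detection.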

[15] = ATG_M_19_CIS: Attagene CIS-FACTORIAL HepG2 Assay for M19 Transcription Factor (Internal Marker) (AID 2282939); conditions: HepG2 Attagene CIS-FACTORIAL M19 internal marker reporter; actives raise or lower the signal
Outline: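 Transfect HepG2 with MRTU reporter library → dose chemical, 24 h → isolate total RNA, reverse-transcribe with oligo(dT) → PCR, 6-FAM label, HpaI cut (2 h, 37 C) → capillary electrophoresis. Bidirectional fit vs DMSO.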

[16] = ATG_ERE_CIS: Attagene CIS-FACTORIAL HepG2 Assay for Estrogen Response Element (ERE) (AID 2282940); conditions: HepG2 ERE cis-reporter, Attagene RNA transcript; actives raise or lower the signal
Outline: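 Transient MRTU transfection of human HepG2; cis-element promoters; 24 h dosing; total RNA → RT (oligo dT) → PCR → 6-FAM primer extension → HpaI digest → CE fluorescence. Bidirectional fit, DMSO baseline.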

[17] = ATG_Ets_CIS: Attagene CIS-FACTORIAL HepG2 Assay for human Erythroblast Transformation Specific (ETS) (AID 2282941); conditions: HepG2 ETS cis-reporter transcription, actives raise or lower the signal
Outline: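 Cis-regulated reporter mRNA induction in HepG2 (transient transfection), 24 h exposure, RT-PCR plus capillary electrophoresis detection; DMSO serves as negative control and baseline.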

[18] = target: Hepatocyte nuclear factor 3-beta (Homo sapiens) (UniProt Q9Y261); assay: ATG_FoxA2_CIS: Attagene CIS-FACTORIAL HepG2 Assay for human Forkhead box A2 (FOXA2) (AID 2282942); conditions: HepG2 cis-reporter transcription factor activity, 24 h; actives raise or lower the signal
Outline: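 Measured: reporter mRNA induction or loss in HepG2 transiently carrying multiple cis-regulated reporter units, 24 h after dosing. Quantified by RT-PCR plus capillary electrophoresis, normalised to DMSO.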

[19] = ATG_FoxO_CIS: Attagene CIS-FACTORIAL HepG2 Assay for human Forkhead box O (FoxO) (AID 2282943); conditions: HepG2 Attagene cis-reporter, FoxO element, mRNA; actives raise or lower the signal
Outline: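 HepG2 cells transiently transfected with cis-promoter-driven multiple reporter transcription units; 24 h after chemical dosing, reporter mRNA quantified by RT-PCR, fluorescent primer extension, HpaI digestion and capillary electrophoresis. Bidirectional fitting versus DMSO baseline.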

[20] = ATG_GATA_CIS: Attagene CIS-FACTORIAL HepG2 Assay for human GATA Binding Protein (AID 2282944); conditions: HepG2 GATA cis-element reporter, Attagene multiplex mRNA; actives raise or lower the signal
Outline: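 Transient MRTU transfection, HepG2, 24 h compound exposure. Total RNA → oligo(dT) RT → PCR → 6-FAM primer extension → HpaI cut → CE. Bidirectional fit vs DMSO.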

Measured: AC50

Sequence of CCAAT/enhancer-binding protein beta (Homo sapiens) (P17676 whole entry, looked up): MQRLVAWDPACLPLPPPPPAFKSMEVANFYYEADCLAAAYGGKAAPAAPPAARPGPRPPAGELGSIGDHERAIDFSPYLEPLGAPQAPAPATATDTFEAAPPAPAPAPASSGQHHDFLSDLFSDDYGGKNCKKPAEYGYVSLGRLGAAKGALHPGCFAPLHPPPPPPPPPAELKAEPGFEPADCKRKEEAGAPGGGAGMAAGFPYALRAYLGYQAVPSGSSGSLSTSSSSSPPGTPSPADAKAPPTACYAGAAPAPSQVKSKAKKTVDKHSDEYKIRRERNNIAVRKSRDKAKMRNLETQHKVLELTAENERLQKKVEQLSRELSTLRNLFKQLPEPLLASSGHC
Sequence of Transcription factor E2F1 (Homo sapiens) (Q01094 whole entry, looked up): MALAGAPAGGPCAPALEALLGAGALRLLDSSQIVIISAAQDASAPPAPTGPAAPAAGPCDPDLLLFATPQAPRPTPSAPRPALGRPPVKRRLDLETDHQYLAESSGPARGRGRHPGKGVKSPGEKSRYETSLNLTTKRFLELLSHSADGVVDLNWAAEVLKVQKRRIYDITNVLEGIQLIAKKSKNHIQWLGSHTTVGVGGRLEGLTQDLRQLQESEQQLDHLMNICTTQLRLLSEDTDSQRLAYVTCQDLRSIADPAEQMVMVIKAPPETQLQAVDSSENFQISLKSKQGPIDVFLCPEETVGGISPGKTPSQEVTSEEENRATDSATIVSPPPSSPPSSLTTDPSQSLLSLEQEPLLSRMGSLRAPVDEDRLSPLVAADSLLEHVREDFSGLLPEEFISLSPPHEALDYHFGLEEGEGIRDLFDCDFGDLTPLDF
Sequence of Retinoic acid receptor alpha (Homo sapiens) (P10276 whole entry, looked up): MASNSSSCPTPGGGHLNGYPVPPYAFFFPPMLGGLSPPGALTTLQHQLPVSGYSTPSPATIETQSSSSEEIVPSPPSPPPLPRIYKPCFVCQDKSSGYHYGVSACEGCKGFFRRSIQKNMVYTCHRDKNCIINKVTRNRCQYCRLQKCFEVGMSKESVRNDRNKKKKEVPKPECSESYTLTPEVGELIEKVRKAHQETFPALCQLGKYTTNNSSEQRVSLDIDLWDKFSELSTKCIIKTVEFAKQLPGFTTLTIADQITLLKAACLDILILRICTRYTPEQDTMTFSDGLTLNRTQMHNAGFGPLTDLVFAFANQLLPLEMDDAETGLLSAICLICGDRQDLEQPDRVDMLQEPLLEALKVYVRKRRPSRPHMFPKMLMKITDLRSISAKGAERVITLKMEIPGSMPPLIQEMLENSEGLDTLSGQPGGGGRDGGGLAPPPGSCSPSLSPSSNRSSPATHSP
Sequence of Aryl hydrocarbon receptor (Homo sapiens) (P35869 whole entry, looked up): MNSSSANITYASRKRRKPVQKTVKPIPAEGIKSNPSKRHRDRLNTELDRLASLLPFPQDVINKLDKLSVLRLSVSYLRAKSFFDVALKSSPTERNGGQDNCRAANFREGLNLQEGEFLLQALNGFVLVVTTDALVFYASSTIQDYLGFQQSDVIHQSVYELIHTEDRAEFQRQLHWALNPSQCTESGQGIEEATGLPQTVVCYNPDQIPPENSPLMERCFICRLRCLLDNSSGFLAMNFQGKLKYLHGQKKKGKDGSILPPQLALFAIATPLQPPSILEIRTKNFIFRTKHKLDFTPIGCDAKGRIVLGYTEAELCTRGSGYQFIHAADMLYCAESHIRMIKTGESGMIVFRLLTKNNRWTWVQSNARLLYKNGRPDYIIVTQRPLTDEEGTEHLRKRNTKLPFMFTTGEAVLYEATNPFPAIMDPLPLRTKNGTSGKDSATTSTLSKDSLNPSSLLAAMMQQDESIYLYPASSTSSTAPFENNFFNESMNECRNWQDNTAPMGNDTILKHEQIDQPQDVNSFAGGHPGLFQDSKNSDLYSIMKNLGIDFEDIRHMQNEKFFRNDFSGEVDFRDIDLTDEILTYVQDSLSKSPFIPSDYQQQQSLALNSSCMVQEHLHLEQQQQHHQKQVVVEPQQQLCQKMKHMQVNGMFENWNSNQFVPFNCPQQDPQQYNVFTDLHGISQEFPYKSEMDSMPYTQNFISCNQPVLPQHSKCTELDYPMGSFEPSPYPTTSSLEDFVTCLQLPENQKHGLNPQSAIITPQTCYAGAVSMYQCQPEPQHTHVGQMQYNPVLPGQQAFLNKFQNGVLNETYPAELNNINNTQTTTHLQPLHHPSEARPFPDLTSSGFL
Sequence of Hepatocyte nuclear factor 3-beta (Homo sapiens) (Q9Y261 whole entry, looked up): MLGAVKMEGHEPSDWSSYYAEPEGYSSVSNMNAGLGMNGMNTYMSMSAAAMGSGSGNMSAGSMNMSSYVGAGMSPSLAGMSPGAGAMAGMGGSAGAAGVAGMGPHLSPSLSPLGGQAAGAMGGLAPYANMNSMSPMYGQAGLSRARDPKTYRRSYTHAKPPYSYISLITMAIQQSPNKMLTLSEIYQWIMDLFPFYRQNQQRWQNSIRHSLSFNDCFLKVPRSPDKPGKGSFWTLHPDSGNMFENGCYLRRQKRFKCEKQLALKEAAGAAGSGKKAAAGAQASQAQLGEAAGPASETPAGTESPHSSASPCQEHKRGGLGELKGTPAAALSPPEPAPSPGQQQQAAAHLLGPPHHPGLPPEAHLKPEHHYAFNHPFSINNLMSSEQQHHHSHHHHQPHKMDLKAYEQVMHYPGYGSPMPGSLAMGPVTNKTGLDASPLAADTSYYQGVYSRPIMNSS

Cc1ccc2ncccc2c1
inactive: all assays above

c1cc(-c2ccncc2)ccn1
inactive: all assays above

COCCOCCOC
inactive: all assays above

Nc1ccccc1N
active: [2] 72.5 µM | [3] 54.2 µM | [4] 24.2 µM | [6] 1.41 µM | [7] 15.7 µM | [9] 5.4 µM | [14] 53.8 µM
inactive: all other assays above

CCCCCCCCCCCCCO
active: [2] 10.3 µM | [4] 59.4 µM | [7] 34.3 µM | [9] 34.3 µM | [10] 11.7 µM | [12] 21.8 µM
not listed: [15]
inactive: all other assays above

CCCCC(CC)COC(=O)CC(C(=O)OCC(CC)CCCC)S(=O)(=O)O (stereo unspecified)
inactive: all assays above

NCCO
inactive: all assays above

CCCCCC(=O)O
active: [6] 82.2 µM
not listed: [15]
inactive: all other assays above

CN1CCCC1=O
not listed: [15]
inactive: all other assays above

CC1=C(/C=C/C(C)=C/C=C/C(C)=C/CO)C(C)(C)CCC1
inactive: [1] | [2] | [3] | [9] | [11] | [12] | [13] | [17] | [18]
active: [4] 193 µM | [5] 65.6 µM | [6] 104 µM | [7] 168 µM | [8] 164 µM | [10] 0.104 µM | [14] 80.7 µM | [16] 4.13 µM | [19] 167 µM | [20] 166 µM

Cc1ccc(C)c(O)c1C
inactive: all assays above

CCOc1ccc2c(c1)C(C)=CC(C)(C)N2
active: [4] 69.4 µM | [5] 175 µM | [7] 100 µM | [12] 156 µM | [14] 144 µM | [16] 25.5 µM | [17] 181 µM | [19] 179 µM
inactive: all other assays above

COc1cc(C=O)ccc1O
active: [6] 80.8 µM | [10] 31.1 µM
inactive: all other assays above

COc1ccc(S(=O)(=O)N2C(=O)[C@@](c3ccccc3OC)(N3C[C@H](O)C[C@H]3C(=O)N(C)C)c3cc(Cl)ccc32)c(OC)c1
active: [1] 130 µM | [2] 87.9 µM | [5] 26.1 µM | [6] 29.9 µM | [7] 27.6 µM | [9] 55.5 µM | [14] 36.7 µM | [17] 83.5 µM | [18] 132 µM
inactive: all other assays above

— PubChem BioAssay (EPA / NIEHS)
